Test results from PubChem BioAssay (NCI).
The panel holds about 83,000 compounds, 20% with a hit somewhere; the sample as a whole holds those more often.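 Treatment: one concentration, 48 hours, 96-well format. Scoring: percent growth, with anything below 10 considered active.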 Values without a mark were called inactive. The source made the active and inactive calls.

Assays:
Assay in all cases: NCI-60 one-dose screen, 48 h (100 = growth as untreated, 0 = no growth, -100 = all killed)
Conditions in all cases: 10 µM unless noted
NCI-H23 lung = tested on: NCI-H23 lung
NCI-H226 lung = tested on: NCI-H226 lung
NCI-H322M lung = tested on: NCI-H322M lung
HOP-62 NSCLC = tested on: HOP-62 NSCLC
NCI-H460 lung = tested on: NCI-H460 lung
HOP-92 NSCLC = tested on: HOP-92 NSCLC
NCI-H522 lung = tested on: NCI-H522 lung
A549/ATCC NSCLC = tested on: A549/ATCC NSCLC
786-0 renal = tested on: 786-0 renal
COLO 205 colon = tested on: COLO 205 colon

| Compound | growth (NCI-H23 lung) [%] | growth (NCI-H226 lung) [%] | growth (NCI-H322M lung) [%] | growth (HOP-62 NSCLC) | growth (NCI-H460 lung) | growth (HOP-92 NSCLC) | growth (NCI-H522 lung) | growth (A549/ATCC NSCLC) [%] | growth (786-0 renal) | growth (COLO 205 colon) |
| --- | --- | --- | --- | --- | --- | --- | --- | --- | --- | --- |
| CCOC(=O)c1c(C)nc2c(c1N)CC(=O)N2Cc1ccc(OC)cc1 | 33.7 | 17.4 | 41 | -7.19% (active) | 5.12% (active) | -4.45% (active) | -1.06% (active) | 25.8 | 6.69% (active) | 95.4% |
| COc1ccc(C(O)c2cc3c(N)c(C(=O)Nc4cccc(Cl)c4C)sc3nc2C)cc1 (stereo not given) | 25.5 | 54.5 | 39.4 | 16.2% | -6.01% (active) | 16.2% | -34.9% (active) | 10.5 | 22.2% | -23% (active) |
| O=[N+]([O-])c1ccc(-c2cn3nc(-c4c[nH]c5ccccc45)sc3n2)cc1 | 88.1 | 90.8 | 84.9 | 94.6% | 98% | 102% | 80.7% | 86.9 | 103% | 108% |
| NC(N)=NS(=O)(=O)c1ccc(NC2=C(I)C(=O)c3ncccc3C2=O)cc1 | 89.9 | 86.7 | 109 | 111% | 103% | 115% | 81% | 106 | 110% | 112% |
| CC1=C(C(=O)Nc2nc(-c3ccc(Cl)cc3)cs2)[C@H](c2ccc(O)cc2)NC(=O)N1 | 101 | 87.8 | 88.3 | 99.1% | 104% | 100% | 90.5% | 95.1 | 97.8% | 110% |
| Cc1ccc(S(=O)(=O)N2CCC(=O)c3ccccc32)cc1 | 85 | 93.9 | 89.3 | 80.8% | 86.5% | 80.8% | 84% | 102 | 93.7% | 76.4% |
| COc1cc(OC)c2sc(-c3ccc(-n4cncc4-c4cc(OC)c(OC)c(OC)c4)cc3)nc2c1 | 54.5 | 52.7 | 86.8 | 79.6% | 46.2% | 14.8% | 43.2% | 50.9 | 67.2% | 44.5% |
| COC(=O)c1cc(Br)ccc1O | 110 | 101 | 105 | 103% | 109% | 86.6% | 94.8% | 99.9 | 96.7% | 112% |
| C=Cc1cnc(Nc2ccc(OC)cc2)nc1NCCCNC(=O)C1CCC1 | 45.2 | 46.5 | 68.8 | 40.7% | 34.5% | 55.4% | 47.9% | 32.4 | 44.3% | 44.8% |
| Nc1nc2c(c3ncccc13)C(c1cccc(Cl)c1)Cc1ncccc1-2 (stereo not given) | 39.7 | 75.8 | 49.7 | 20.1% | 6.87% (active) | 38.6% | -14.5% (active) | 18.6 | 22.6% | -21.5% (active) |
| CNCc1cccc2c1OCCOCCOCCNS(=O)(=O)c1ccc(cc1)-c1cnc(N)c(n1)C(=O)N2 | 36.7 | 24.5 | 46.2 | 26.4% | 9.41% (active) | 61.7% | 9.67% (active) | 46.3 | 30.8% | -18.7% (active) |
| CC(C)(C)n1cc(-c2ccnc(NCCNS(=O)(=O)c3ccc(O)cc3)c2)c(-c2cccc(O)c2)n1 | 98.6 | 102 | 105 | 101% | 104% | 102% | 94.8% | 97.3 | 103% | 91.9% |
